Some test systems named below: SK-MEL-2 melanoma; EKVX NSCLC; SN12C renal; UO-31 renal; TK-10 renal; ACHN renal; CAKI-1 renal; A498 renal; CCRF-CEM leukemia; MOLT-4 leukemia.
What all share (assay): NCI-60 one-dose screen, 48 h (100 = growth as untreated, 0 = no growth, -100 = all killed)
Conditions in all cases: 10 µM unless noted

Structures are written as SMILES. This is part of a sample that, as a whole, favours compounds with a hit. Of some 83,000 tested, about 20% had one in any assay.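 Results are percent growth after 48 hours of single-concentration exposure. 100 means growth as in untreated cells, lower positive values show inhibition; negative values down to -100 show cell death.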 Values without a mark were called inactive. Calls of active or inactive are those of the source. How the source made its calls: active means growth percent below 10; inactive means the rest.

We go through 14 molecules from PubChem BioAssay (NCI).

For the molecule `C#CCn1cc(/C=N/Nc2nc(-c3ccc(Br)cc3)cs2)c2ccccc21`, the growth in the assay with SK-MEL-2 melanoma is 104%; with EKVX NSCLC it was 63.9%; in the assay with SN12C renal, 95.1%; in the assay with UO-31 renal, 81.4%; in the assay with TK-10 renal, 162%; in the assay with ACHN renal, 98%. Besides, the growth with CAKI-1 renal is 106%; in the assay on A498 renal, 94.7%; with CCRF-CEM leukemia it was 101%; in the assay with MOLT-4 leukemia, 101%.
For `CN1CCN(c2ccc(C(=O)/C=C/c3cc(F)cc(C(F)(F)F)c3)cc2)CC1`, the growth is 117% in the assay with SK-MEL-2 melanoma; 88.9% with EKVX NSCLC; 75.7% in the assay on SN12C renal; 53.3% with UO-31 renal; 144% with TK-10 renal; 67.9% in the assay on ACHN renal. In addition, the growth in the assay with CAKI-1 renal is 51.5%; in the assay on A498 renal, 96.9%; with CCRF-CEM leukemia, 14.1%; in the assay on MOLT-4 leukemia, 46.8%.
Take `N#Cc1c(-c2ccc(Br)cc2)cc(-c2c[nH]c3ccccc23)nc1N`: the growth in the assay on SK-MEL-2 melanoma is 39.6%; with EKVX NSCLC it was 51.6%; in the assay on SN12C renal, 66.3%; in the assay with UO-31 renal, 43.6%; in the assay on TK-10 renal, 96.8%; in the assay with ACHN renal, 57.4%. Moreover, the growth is 30.9% in the assay with CAKI-1 renal, 63.7% in the assay with A498 renal, 34.1% with CCRF-CEM leukemia and 41.4% with MOLT-4 leukemia.
Turning to `COc1cccc(N2CCN(C3=C(Cl)C(=O)c4ncccc4C3=O)CC2)c1`, the growth in the assay on SK-MEL-2 melanoma is 98.4%; in the assay with EKVX NSCLC, 102%; in the assay with SN12C renal, 95.8%; with UO-31 renal it was 38%; with TK-10 renal, 126%; in the assay with ACHN renal, -23.8% (active). Further, the growth is 57.8% with CAKI-1 renal, 104% in the assay with A498 renal, 10% (active) with CCRF-CEM leukemia and 18.2% in the assay with MOLT-4 leukemia.
In the case of `O=C1C(SCc2ccccc2)=C(Cl)CN1c1ccccc1`, the growth in the assay on SK-MEL-2 melanoma is 110%; in the assay with EKVX NSCLC, 97.9%; in the assay with SN12C renal, 95.7%; with UO-31 renal, -90.8% (active); with TK-10 renal it was 136%; in the assay on ACHN renal, 94.7%. In addition, the growth is 80.9% in the assay on CAKI-1 renal, 94.3% in the assay with A498 renal, 86.1% in the assay with CCRF-CEM leukemia and 84.3% with MOLT-4 leukemia.
On to `COc1ccccc1/C=C/C(=O)c1nnn(-c2ccc(F)cc2)c1C`, for which the growth with SK-MEL-2 melanoma was 93.2%; in the assay with EKVX NSCLC, 69.3%; in the assay on SN12C renal, 68.5%; in the assay with UO-31 renal, 38.1%; with TK-10 renal, 110%; with ACHN renal, 46.1%. Also, the growth in the assay on CAKI-1 renal was 38.5%; in the assay on A498 renal it was 66.8%; with CCRF-CEM leukemia, 14%; with MOLT-4 leukemia, 45%.
On to `COc1ccc2c(c1)c(-c1nn3cc(-c4ccncc4)nc3s1)cn2C`, for which the growth was 104% with SK-MEL-2 melanoma; 77.6% with EKVX NSCLC; 84.3% in the assay with SN12C renal; 53.3% in the assay with UO-31 renal; 130% in the assay on TK-10 renal; 71.4% in the assay on ACHN renal. For the same molecule, the growth in the assay on CAKI-1 renal is 50.6%; in the assay on A498 renal, 83.7%; in the assay on CCRF-CEM leukemia, 43.9%; in the assay with MOLT-4 leukemia, 47.2%.
Regarding `CN1CCN(CCNc2nc(-c3cccc(NS(=O)(=O)c4cccc5c(N(C)C)cccc45)c3)cs2)CC1`, the growth in the assay with SK-MEL-2 melanoma was 103%; with EKVX NSCLC it was 50%; in the assay on SN12C renal it was 58.9%; in the assay on UO-31 renal, 56.8%; in the assay with TK-10 renal it was 90.7%; in the assay with ACHN renal, 72.5%. Further, the growth was 58.6% with CAKI-1 renal, 67.5% with A498 renal, 60.1% in the assay on CCRF-CEM leukemia and 44.6% with MOLT-4 leukemia.
`O=C1[C@@H]2Cc3c([nH]c4ccccc34)[C@H](c3ccc(Cl)cc3)N2C(=O)CN1C1CCN(Cc2ccccc2)CC1`: the growth with SK-MEL-2 melanoma is 82.3%; in the assay with EKVX NSCLC, 47.1%; in the assay with SN12C renal, 46.4%; with UO-31 renal, 26.3%; with TK-10 renal, 81%; in the assay on ACHN renal, 49.4%. The growth in the assay on CAKI-1 renal was 27.3%; in the assay with A498 renal it was 57.5%; with CCRF-CEM leukemia it was 36.7%; in the assay on MOLT-4 leukemia, 27%.
On to `Cn1ncc2ncc(-c3ccc4ncc(C#N)c(N5CCc6cc(F)c(Cl)cc65)c4c3)cc21`, for which the growth in the assay with SK-MEL-2 melanoma is 47.6%; with EKVX NSCLC it was 11.3%; with SN12C renal it was 30.3%; in the assay on UO-31 renal, 3.14% (active); in the assay on TK-10 renal, 63.2%; in the assay on ACHN renal it was 17%. Moreover, the growth in the assay on CAKI-1 renal was 13.6%; in the assay on A498 renal, 2.55% (active); in the assay on CCRF-CEM leukemia, 28.4%; with MOLT-4 leukemia, 12.6%.
Take `CS(=O)(=O)c1ccc(/C(=N/N=C(N)N)c2ccc(Cl)cc2)cc1`: the growth with SK-MEL-2 melanoma is 93.7%; with EKVX NSCLC it was 91%; with SN12C renal, 95.7%; in the assay on UO-31 renal, 84.4%; in the assay on TK-10 renal, 76.1%; in the assay with ACHN renal, 99.1%. For the same molecule, the growth in the assay with CAKI-1 renal is 59.5%; with A498 renal, 76.9%; in the assay on CCRF-CEM leukemia it was 94.3%; in the assay on MOLT-4 leukemia it was 99.1%.
As to `CC[C@]12C=CCN3CC[C@@]4(c5ccc(OC)cc5N(C)[C@H]4[C@@](O)(C(=O)OC)[C@@H]1OC(=O)CCN1CCc4ccccc4C1)[C@@H]32`, the growth in the assay with SK-MEL-2 melanoma is 108%; in the assay with EKVX NSCLC it was 88.6%; in the assay with SN12C renal, 99.4%; with UO-31 renal it was 71.6%; in the assay on TK-10 renal, 98.8%; in the assay on ACHN renal, 99.3%. The growth is 80.3% with CAKI-1 renal, 94.5% with A498 renal, 82.6% in the assay with CCRF-CEM leukemia and 80.5% with MOLT-4 leukemia.
For the molecule `COc1ccc(OC)c(NC(=O)CCCCCCNC(=O)C(O)(O)C(F)(F)F)c1`, the growth in the assay with SK-MEL-2 melanoma was 10.6%; with EKVX NSCLC, 56%; in the assay on SN12C renal, 58.9%; in the assay on UO-31 renal, 30.3%; with TK-10 renal it was 12.9%; with ACHN renal, 15.3%. In addition, the growth in the assay with CAKI-1 renal was 25.2%; in the assay with A498 renal, 38.3%; with CCRF-CEM leukemia it was 23.5%; in the assay with MOLT-4 leukemia, 20%.
`O=C(Nc1ccc(Cl)c(C(F)(F)F)c1)Nc1ccc2oc(=O)ccc2c1`: the growth in the assay with SK-MEL-2 melanoma is 71.2%; in the assay on EKVX NSCLC, 35.2%; with SN12C renal it was 31.9%; in the assay with UO-31 renal, 31.3%; in the assay on TK-10 renal, 70.4%; with ACHN renal, 10.2%. For the same molecule, the growth in the assay on CAKI-1 renal is 36.1%; in the assay on CCRF-CEM leukemia it was 25.5%; with MOLT-4 leukemia, 28.2%.
